Measurements as given in PubChem BioAssay AID686978 (National Center for Advancing Translational Sciences (NCATS), 2013).
In all, about 420,000 compounds went through this assay and about 64,000 (15%) were called active. Roughly 27% stayed inconclusive and do not appear here. Only a sample is shown. A number with no mark means an inactive call. Calls follow the shape of the dose curve; as a rule, active = well fitted inhibition curve with a large enough effect; inconclusive = small, poorly fitted or top-dose-only effect; inactive = flat fitted curve, though single readings scatter.

Experiment: qHTS for Inhibitors of human tyrosyl-DNA phosphodiesterase 1 (TDP1): qHTS in cells in absence of CPT; also: nearly all actives have a fitted effect of over 55% in size
Conditions: DT40 Tdp1-/- hTDP1 cells, no CPT, ATP luminescence, 48 h; activity change, negative = growth inhibition: at 46.2 µM (top of the series)
In short: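 Readout: luminescence from CellTiter-Glo after 30 min in the dark at RT. Cells: DT40 Tdp1-/- with stable hTDP1, 400/well. Exposure: compounds alone, ≥48 hr, 37 °C.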
% is scaled to controls: 0 for no effect and ±100 for the full control effect; potency is read from the fitted curve at half-maximal effect.

First: Cc1ccc(C(=O)N/C(=C\c2cn(S(=O)(=O)N(C)C)c3ccccc23)C(=O)N2CCCC2)cc1
Second: Cc1nc2ccccc2c(C)c1C(=O)c1ccc(F)cc1
The “activity change, negative = growth inhibition” value of the first is lower: -14.7% for the first, -6.13% for the second.

First: CN1CCN(/N=C/c2ccc(C#N)cc2)CC1
Second: O=[N+]([O-])c1ccc(N2CCN(S(=O)(=O)c3ccccc3)CC2)cc1N1CCc2ccccc2C1
The “activity change, negative = growth inhibition” value of the first is lower: -20.6% for the first, -4.16% for the second.

Compared with `Cc1ccc(NS(=O)(=O)c2ccc3c(c2)CC(=O)N3)cc1Cl`, `CC1=NCCN1S(=O)(=O)c1ccc(Br)c(C)c1` is lower in “activity change, negative = growth inhibition” value: -18.8% for the first, -20.7% for the second.

Going from `O=C1c2cccnc2C(=O)N1Cc1cccs1` to `Cc1cccc(N2C(=O)c3cccnc3C2=O)c1`, the “activity change, negative = growth inhibition” value rises from -22% to -2.8%.

First: Cc1cccc(-c2noc(-c3ccc(F)cc3)n2)c1
Second: COc1cccc(C2=CC(=O)C[C@H](c3ccc(F)cc3)C2)c1OC
The “activity change, negative = growth inhibition” value of the first is higher: 1.15% for the first, -29.4% for the second.

First: COc1ccccc1-c1nc(NCCNC(C)=O)c2ccccc2n1
Second: CCCCn1c(=O)c2oc3ccccc3c2n(CC(=O)Nc2ccccc2OC)c1=O
The “activity change, negative = growth inhibition” value of the first is higher: 15.7% for the first, -4.94% for the second.

Compared with `Oc1ccc(-c2nnc(Nc3ccccc3)c3ccccc23)cc1`, `N#Cc1c(-c2ccccc2)c(-c2ccccc2)n[nH]c1=O` is lower in “activity change, negative = growth inhibition” value: 13.6% for the first, -17.4% for the second.

First: COc1ccc(-c2nc3n(c(=O)c2C#N)CCS3)c(OC)c1
Second: COc1ccc(/C=C/c2nnc(NC(=O)C(C)C)s2)cc1
The “activity change, negative = growth inhibition” value of the first is higher: 9.93% for the first, -19.3% for the second.

Compared with `O=C(Nc1ccc(OCC(=O)N2CCOCC2)cc1)c1cc(F)c(F)cc1Cl`, `CSCCC(NC(=O)COc1ccccc1)C(=O)OCc1ccc(Cl)cc1` (stereo not given) is higher in “activity change, negative = growth inhibition” value: -18.8% for the first, -13.5% for the second.

Compared with `CCn1c(CSc2nc(C)cc(C)n2)nnc1SCC(N)=O`, `CC(C)c1nc2cc(C(=O)NC(C)c3cnn(C)c3)ccc2o1` (stereo not given) is lower in “activity change, negative = growth inhibition” value: 7.59% for the first, -0.753% for the second.

With `Cc1cccc(N=C2SC(C)CN2C(=O)CN2C(=O)NC3(CCCC3)C2=O)c1` (stereo not given) the “activity change, negative = growth inhibition” value was -6.89%.

For `C/C=C(\C)C(=O)OC1C(OC(=O)C2(C)OC2C)c2cc3ccc(=O)oc3cc2OC1(C)C` (stereo not given), the activity change, negative = growth inhibition was -10.9% [at 9.04 µM].

In the case of `NC1=CC(=O)C(=O)c2cccnc21`, the Potency is reported as 3.66 µM (active).
With `Cc1cccc(-c2nc(Nc3ccc(O)cc3)c3ccccc3n2)c1` the Potency was 20.6 µM (active).
With `COc1cccc(-c2nc(Nc3ccncc3)c3ccccc3n2)c1` the Potency was 10.3 µM (active).
In the case of `COc1cc(Nc2nc(-c3ccc(OC)c(OC)c3)nc3ccccc23)cc(OC)c1`, the Potency is reported as 2.06 µM (active).
In the case of `CNc1nc(-c2ccccc2OC)nc2ccccc12`, the Potency is reported as 7.31 µM (active).
For `COCCCn1c(SCc2cccc(OC)c2)nc2cc(OC)c(OC)cc2c1=N`, the Potency was 16.4 µM (active).
For `COc1ccc(C2Sc3ccccc3NC3=C2C(=O)c2ccccc23)c(OC)c1OC` (stereo not given), the Potency was 1.84 µM (active).
For `CN(CCOc1ccc(CC2SC(=O)NC2=O)cc1)c1ccccn1` (stereo not given), the Potency was “inactive”.
